TTR transcr act: TTR transcription activation, primary screen; 1.3% of 92,000 active; SH-SY5Y TTR promoter Gaussia luciferase, luminescence; 100% = recombinant luciferase protein wells; AID 1117267; activation, % at 16.7 µM;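 active means activation above the mean of all tested compounds plus 3 SD, cut at about 9.5% in these data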;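 further: cells exposed to compounds for one day before reading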
TTR inh HuH7: decreases TTR transcription in HuH7 cells in activator counter-screen | 4% of 1,100 active | inhibition, % at 16.7 µM | shares compounds with TTR transcr act | HuH7 TTR promoter-Gaussia luciferase reporter, luminescence;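 active means average inhibition above the solvent-only control wells' mean plus 3 SD, cut at about 15% in these data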;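 further: inhibitors lower well luminescence so higher value means more inhibition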
TTR act confirm: human TTR transcription activation, confirmation | AID 1117280 | SHSY5Y TTR promoter Gaussia luciferase, luminescence; 100% = purified Lucia enzyme wells, no cells | activation, % at 16.7 µM | shares compounds with TTR transcr act | 1,100 tested, under 10 active;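 active means mean activation above a set limit taken from the earlier primary screen, cut at about 11% in these data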
Each line names hits and unclear results; the compound was inactive in the other large screens (follow-up assays come after a bar, where shown). Only a selection was taken, and hits are over-represented in it overall.

O=C(Cc1c(O)c2ccccc2[nH]c1=O)NCc1ccccc1F	TTR transcr act 14 | TTR inh HuH7 inactive | TTR act confirm inactive
Cc1ccc(Sc2nnc(-c3ccccc3)cc2C#N)cc1	none
CCOC(=O)N1CCN(C(=O)C[C@@H]2C(=O)N3CCCC4=C3[C@@]2(C(=O)OC)CCCC4)CC1	none
COc1cc(NC(=O)c2cc(C)on2)cc(C(=O)Nc2cccc(C(F)(F)F)c2)c1	none
COC(=O)CCCc1nc2ccccc2s1	none
CCC(C)(C(=O)NC1CCCCC1)N(CC1CCCO1)C(=O)Cc1cccs1 (stereo not given)	none
COc1ccccc1NC(=O)CN(C)S(=O)(=O)c1cc(C)ccc1OC	none
O=C(CSc1nc2ncc(Cl)cc2[nH]1)NCC(=O)Nc1ccc(F)c(F)c1F	TTR transcr act 11 | TTR inh HuH7 inactive | TTR act confirm inactive
CN1C(=O)C(c2cn(C)c3ccccc23)(c2cn(C)c3ccccc23)c2cc(Br)ccc21	none
O=C(OCC#CCSc1nnc(-c2cccc3ccccc23)o1)c1ccc(F)nc1	none
O=C(Cc1cccc(C(F)(F)F)c1)NCc1ccc(Cl)cc1	none
CCS(=O)(=O)Nc1ccc2c(c1)C(=O)N(C)[C@@H]1CC[C@H](CC(=O)N3CCCCC3)O[C@H]1CO2	none
CC1=CC(=O)C(C(C)C)=C/C1=N\OS(=O)(=O)c1ccccc1	none
COc1ccc(C2CC(=O)Nc3cc(OC)c(OC)cc32)cc1 (stereo not given)	none
Cc1noc(C)c1-c1ccc(C(=O)NCCN2CCOCC2)c2occc12	none
COC(=O)[C@@H]1C[C@H]1[C@@H](NS(=O)(=O)c1ccccc1)c1ccccc1	TTR transcr act 10 | TTR inh HuH7 inactive | TTR act confirm inactive
COc1cc2c(cc1OC)C(c1cccnc1)CC(=O)N2 (stereo not given)	none
Cn1cccc1/C=N/NC(=O)Cc1ccccc1	none
CCOc1ncccc1C(=O)Nc1c(C)n(C)n(-c2ccccc2)c1=O	none
CCC(=O)Nc1cc(Cl)ccc1N1CCN(C(=O)CC)CC1	TTR transcr act 12.0 | TTR inh HuH7 inactive | TTR act confirm inactive
C[C@H](NS(=O)(=O)c1ccccc1)C(=O)N1CCN(C(c2ccccc2)c2ccccc2)CC1	none
O=C(CC1SC(=O)NC1=O)Nc1ccc(Cl)cc1 (stereo not given)	TTR transcr act 12 | TTR inh HuH7 inactive | TTR act confirm inactive
CS(=O)(=O)c1ccccc1C(=O)N(CCc1ccccc1)Cc1ccccc1	none
COc1ccc2[nH]c3c(Cl)ncnc3c2c1	TTR transcr act 16.5 | TTR inh HuH7 19.4 | TTR act confirm inactive
CCOC(=O)C1=C(C)NC(=S)NC1c1ccc(OC(=O)c2ccco2)cc1 (stereo not given)	none
CC(C)(C)c1cc(C(=O)N/N=C/c2cc3c(cc2Br)OCO3)n[nH]1	none
CCOc1ccc(C2C(C(C)=O)=C(O)C(=O)N2CCc2c[nH]c3ccccc23)cc1 (stereo not given)	none
O=C(OCc1ccccc1)[C@H](Cc1ccccc1)NC(=O)[C@@H]1CC=C[C@@H]2CCN(C3CCCCC3)C(=O)[C@@H]21	none
Cc1cc(C(=O)CSc2nc3ccccc3[nH]2)c(C)n1Cc1ccco1	none
COc1ccccc1-c1ncn(Cc2cccc(-c3ccccc3)c2)c1-c1ccco1	none
CS(=O)(=O)c1ccc(C(=O)N(CCc2ccccc2)Cc2ccccc2)cc1	TTR transcr act 9.7 | TTR inh HuH7 inactive | TTR act confirm inactive
O=C(CN1C(=O)NC2(CCCCC2)C1=O)Nc1ccc(N2CCCCC2)cc1	TTR transcr act 10 | TTR inh HuH7 inactive | TTR act confirm inactive
C[C@H]1C=C(C(=O)NCc2nc3ccccc3[nH]2)O[C@@H](OCCCCO)C1	none
COc1cc(NC(=O)c2[nH]c(C)c(C(C)=O)c2C)c(OC)cc1Cl	none
CCCCCCN=C1CC(C)(C)CC(=O)/C1=C(/O)CCC	none
O=C(NCCc1c[nH]c2ccccc12)OCc1cn(Cc2cccc(Cl)c2)nn1	none
CCCc1nc2ccc(C(=O)OC)cn2c1Cc1cccc(F)c1	none
O=C1CSCC(=O)N1c1ccccc1	TTR transcr act 34 | TTR inh HuH7 inactive | TTR act confirm inactive
O=S(Cc1ccccc1)c1ccccc1 (stereo not given)	none
c1ccc(CCNc2ccc3nncn3n2)cc1	none
O=C(Nc1nc(-c2ccc3c(c2)OCCO3)cs1)C1CCCC1	none
CCCc1cc(Nc2ccc(C)cc2)n2ncnc2n1	none
CN(C)C=Nc1c(Br)cc(Br)c2nonc12	none
Cc1ccc(SCc2nc(N)nc(Nc3ccccc3C)n2)cc1C	none
COc1cccc(-n2c(=O)n(Cc3ccccc3)c(=O)c3[nH]cnc32)c1	none
COc1cc(OC)c(NS(=O)(=O)c2ccc(Cl)c(C(=O)OC(C)C(=O)N3CCCC3)c2)cc1Cl (stereo not given)	none
CCOC(=O)c1nc2c(=O)n(C)c(=O)n(C)c2n(C)c1=O	none
COC(=O)[C@H]1C[C@@H]1[C@H](NC(=O)c1cc(C)on1)c1ccccc1	none
COc1ccc(Cn2ccc3ccc(-c4ccc5ccn(C(=O)c6ccc(C)cc6)c5c4)cc32)cc1	none
O=C(NCCNc1nccc(C(F)(F)F)n1)c1cccc(C(F)(F)F)c1	none
Cc1ccc(OCC(O)CN2CCN(c3ccccn3)CC2)c(C)c1 (stereo not given)	none
N#Cc1ccc2nc3c(nc2c1)CCCC3	none
COc1ccccc1C1=NOC(Cn2c(=O)c3c(ncn3C)n(C)c2=O)C1 (stereo not given)	TTR transcr act 16 | TTR inh HuH7 inactive | TTR act confirm inactive
Cc1csc(NC(=O)CCc2c(C)nc3cc(-c4ccc(Cl)cc4)nn3c2C)n1	none
COc1ccc(-c2cn(-c3ccc(Cl)cc3)c3[n+]2CCCCC3)cc1	TTR transcr act 12 | TTR inh HuH7 inactive | TTR act confirm inactive
COc1ccccc1N1CCN(C(=O)C(Sc2ccccc2)c2ccccc2)CC1 (stereo not given)	none
Cc1ccc(NC(=O)OC2CC3CC2[C@H]2CCCCN2[C@H]3Cc2ccccc2)cc1 (stereo not given in full)	none
COC(=O)[C@]12CCCCC=C1N(Cc1ccc(OC)cc1)C(=O)[C@@H]2CC(=O)NCc1ccc(C)o1	none
C/C(=N/NC(=O)Cc1c(C)[nH][nH]c1=O)c1ccc(O)cc1	none
O=C(CSCC(=O)Nc1cccc2ccccc12)Nc1cccc2ccccc12	none
COc1cccc(NC(=O)CSc2nc3ccccc3c(=O)n2CCCC(=O)NCC2CCCO2)c1 (stereo not given)	none
COc1ccc2[nH]c3c(c2c1)CCN1C(=O)C(CC(=O)NCCN2CCOCC2)C[C@H](C(=O)N2CCOCC2)[C@@]31C (stereo not given in full)	none
CC(NC(=O)CSc1cccc(C(F)(F)F)c1)c1ccccc1 (stereo not given)	none
COc1ccc(C)cc1NC(=O)C1CCC(CNc2c(N3CCOCC3)c(=O)c2=O)CC1 (stereo not given)	none
CC/C(=N\NC(=O)Cc1ccc(Br)cc1)c1cccs1	TTR transcr act 41.7 | TTR inh HuH7 inactive | TTR act confirm inactive
CCCC/C=C1/[C@H](CC)N(C)C2=N[C@@H](c3ccccc3)CC(=O)N21	none
OC(CN1CCN(c2ccccn2)CC1)Cn1c2ccc(Cl)cc2c2cc(Cl)ccc21 (stereo not given)	TTR transcr act 36.4 | TTR inh HuH7 inactive | TTR act confirm inactive
CC(=O)NCCC(=O)Nc1cc(S(=O)(=O)N2CCCCC2)ccc1Oc1ccccc1	none

Screening data as filed in PubChem BioAssay.
